High-throughput results as filed in PubChem.
PREPL inh = inhibitors of human prolyl oligopeptidase-like enzyme PREPL; Q4J6C6; inhibition, % at 5.96 µM; recombinant PREPL, fluorescence polarization activity-based probe; 320,000 tested, 0.68% active
Rpn11 inh = inhibitors of human proteasome Rpn11; AID 588493; human 26S proteasome, Ub4-pepOG fluorescence polarization; 20S core pre-blocked with epoxomicin; inhibition, % at 20 µM; 360,000 tested, 0.59% active;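 active means inhibition at 20 µM, scaled to each plate's controls, above about 33%, limit read from the data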
Target sequence (O00487 whole entry, looked up): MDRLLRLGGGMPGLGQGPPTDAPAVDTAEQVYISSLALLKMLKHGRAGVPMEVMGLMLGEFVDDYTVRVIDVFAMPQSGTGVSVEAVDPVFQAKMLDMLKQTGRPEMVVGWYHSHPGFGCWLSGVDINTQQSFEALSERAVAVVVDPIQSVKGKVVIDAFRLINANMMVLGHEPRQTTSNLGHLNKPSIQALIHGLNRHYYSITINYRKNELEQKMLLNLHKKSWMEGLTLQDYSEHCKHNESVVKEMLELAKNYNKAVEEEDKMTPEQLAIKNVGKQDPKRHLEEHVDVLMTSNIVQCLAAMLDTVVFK
PP5 inh = blocks human protein phosphatase 5 activity; 320,000 tested, 0.18% active; AID 1987; inhibition, % at 6.7 µM; purified PP5c, OMFP substrate fluorescence;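 active means inhibition above the campaign's mean inhibition across all tested compounds plus 3 SD, cut at about 9.5% in these data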
NadD inh = inhibitors of Staphylococcus aureus NadD. inhibition, % at 20 µM. purified NadD enzyme, colorimetric absorbance read-out. 360,000 tested, 0.78% active; in the data active means inhibition above about 26%
PP1 inh = blocks human PP1-alpha phosphatase, a PP5 counter-screen. P62136. purified PP1alpha, OMFP fluorescence. inhibition, % at 6.7 µM. 320,000 tested, 0.9% active;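 active means inhibition above the mean inhibition of all tested compounds plus 3 SD, computed separately for each screening campaign, cut at about 15% in these data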
Target sequence (P62136 whole entry, looked up): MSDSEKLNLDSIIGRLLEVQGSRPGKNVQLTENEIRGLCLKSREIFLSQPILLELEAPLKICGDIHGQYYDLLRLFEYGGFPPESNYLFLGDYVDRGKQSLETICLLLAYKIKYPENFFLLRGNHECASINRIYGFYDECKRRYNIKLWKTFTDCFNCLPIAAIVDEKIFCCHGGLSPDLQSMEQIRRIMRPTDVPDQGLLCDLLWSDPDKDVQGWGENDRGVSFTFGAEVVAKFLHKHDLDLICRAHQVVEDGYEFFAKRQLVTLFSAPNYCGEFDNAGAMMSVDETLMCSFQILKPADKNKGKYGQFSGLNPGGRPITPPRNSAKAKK
PP1 confirm = human PP1 phosphatase inhibition, confirmation | shares compounds with PP1 inh | purified PP1alpha, OMFP substrate fluorescence | inhibition, % at 6.7 µM | 1,900 tested, 52% active | AID 2358;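 active means mean PP1 inhibition above a set limit taken from the earlier primary screen, cut at about 15% in these data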
PP5 counter = inhibits human PP5 phosphatase in PP1 counter-screen; shares compounds with PP1 inh; purified PP5c, OMFP fluorescence; inhibition, % at 6.7 µM; 1,900 tested, 4% active;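 active means mean PP5 inhibition over triplicate wells above about 9.5% taken from the earlier PP1 screen, limit read from the data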
PREPL inh cf = confirmation of human PREPL enzyme inhibitors; shares compounds with PREPL inh; recombinant PREPL, fluorescence polarization activity probe; inhibition, % at 5.96 µM; 2,000 tested, 67% active
Rpn11 confirm = Rpn11 inhibition confirmation, single concentration; shares compounds with Rpn11 inh; purified human 26S proteasome, Ub4-pepOG fluorescence polarization; proteasome pretreated with epoxomicin; 1,900 tested, 29% active; AID 602318; inhibition, % at 20 µM; in the data active means inhibition above about 40%
MMP-2 counter = blocks human MMP-2, flagging nonselective RPN11 hits; 1,900 tested, 4% active; recombinant MMP-2, FRET peptide cleavage fluorescence; inhibition, % at 20 µM; shares compounds with Rpn11 inh; in the data active means inhibition above about 40%;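 further: human MMP-2 activated beforehand with APMA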
Thrombin FP = blocks bovine thrombin, flagging nonselective RPN11 hits | shares compounds with Rpn11 inh | bovine thrombin cleavage of Ub4-pepOG, fluorescence polarization | inhibition, % at 20 µM | 1,900 tested, 13% active | AID 602333;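 active means mean inhibition at least 40% at 20 µM, or signal 3 deviations below plate average, so some actives read negative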
NadD inh conf = NadD (S. aureus) inhibition, single concentration confirmation; shares compounds with NadD inh; 2,000 tested, 13% active; AID 624309; inhibition, % at 20 µM; purified S. aureus NadD, colorimetric enzyme assay; in the data active means inhibition mostly above about 42%, no sharp cut-off; inactive means mostly below about 42%
A number is an active result; . = inactive; / = no result shown. A selection: hits, their analogues and other compounds. The true share with any hit is near 2.4%. Unless noted, no stated cut-off is given here; in the data, active means inhibition above about 43%; inactive means the rest.

SMILES	PREPL inh	Rpn11 inh	PP5 inh	NadD inh	PP1 inh	PP1 confirm	PP5 counter	NadD inh conf	others
CCN(CC)CCCN1C=C2C(=O)C(C)(OC(=O)CCc3ccccc3)C(=O)C=C2C=C1c1ccc(C#N)cc1 (centres undefined)	43	.	.	.	.	/	/	/	PREPL inh cf=.
CN1CCc2c(sc3c2C(=O)NC(c2cn(Cc4ccccc4)c4ccccc24)N3)C1 (centres undefined)	55	57	.	.	.	/	/	/	PREPL inh cf=61;Rpn11 confirm=59;MMP-2 counter=.;Thrombin FP=41
CN(C)CCN1CCN(C(c2ccnc3ccccc23)c2nnnn2-c2ccc3c(c2)OCCO3)CC1 (centres undefined)	/	/	/	.	/	/	/	/
CCCCNC(=O)CSc1nc2c(sc(=S)n2-c2cc(Cl)ccc2OC)c(=O)[nH]1	.	.	.	.	.	/	/	/
CC1Cc2ccccc2N1Cc1cc(=O)n2ccsc2n1 (centres undefined)	.	.	.	28	22	19	.	.
O=C1N[C@@H](Cc2ccccc2)C(=O)N2[C@H]1C[C@]1([C@]34C[C@H]5C(=O)N[C@@H](Cc6ccccc6)C(=O)N5[C@H]3N(S(=O)(=O)c3ccccc3)c3ccccc34)c3ccccc3N(S(=O)(=O)c3ccccc3)[C@H]21	.	.	.	38	30	23	.	.
COc1ccccc1CNS(=O)(=O)c1ccc2c(c1)oc(=O)n2C	.	.	.	.	.	/	/	/
COc1cc(CN2CCNC(=O)C2CC(=O)NC2CCCC2)cc(OC)c1 (centres undefined)	.	.	.	.	.	/	/	/
O=C1Nc2ccccc2S/C1=C/Nc1cccc(Cl)c1	45	.	.	.	.	/	/	/	PREPL inh cf=.
C#CCn1c(=NC(=O)c2cc(-c3cccs3)nc3ccccc23)sc2cc(S(N)(=O)=O)ccc21	.	70	.	53	20	.	.	55	Rpn11 confirm=.;MMP-2 counter=.;Thrombin FP=.
CC1=C(C(=O)N(C(C)C)C(C)C)CC(CC(=O)NCc2ccco2)C(=O)N1Cc1ccc(F)cc1 (centres undefined)	/	.	/	.	/	/	/	/
CSCCC(=O)Nc1nc(-c2ccccn2)cs1	/	.	/	.	/	/	/	/
Cc1ccc(C2CC(c3ccccc3)=NN2c2ccc(S(N)(=O)=O)cc2)cc1 (centres undefined)	/	.	/	.	/	/	/	/
O=C(Cc1cccc2ccccc12)N/N=C/c1ccc2cccc(O)c2n1	.	.	.	30	25	21	.	.
O=S1(=O)CC(N2CCCC2)CN1Cc1ccccc1 (centres undefined)	/	.	/	.	/	/	/	/
COc1cccc(C2c3c(-c4cc(Cl)c(C)cc4O)n[nH]c3C(=O)N2Cc2cccnc2)c1 (centres undefined)	.	.	.	47	19	.	.	43
Cc1nn(-c2ccc(Cl)cc2)c(Cl)c1/C=N/NC(=O)c1ccc(NS(=O)(=O)c2cccs2)cc1	.	.	.	41	19	.	.	63
CCC(=O)N(C)CCc1cc2c(c(OC)c1/C=N/NC(=O)c1ccc(Br)cc1)OCO2	.	.	.	.	.	/	/	/
COc1ccc(C(=O)Nc2cccc(/C=C(\CCC(=O)O)c3nc4ccccc4s3)c2)cc1	.	.	.	55	23	.	.	.
CN1CCc2c(sc(/N=C/c3c[nH]c4ccccc34)c2C(N)=O)C1	.	114	.	51	.	/	/	.	Rpn11 confirm=.;MMP-2 counter=.;Thrombin FP=.
S=C(Nc1ccc(N2CCOCC2)cc1)Nc1ccc2nc(-c3ccco3)c(-c3ccco3)nc2c1	46	.	.	42	.	/	/	.	PREPL inh cf=.
COc1cc(/C=C2\C(=N)N3N=C(S(C)(=O)=O)SC3=NC2=O)ccc1OC(=O)c1ccco1	61	44	.	.	.	/	/	/	PREPL inh cf=85;Rpn11 confirm=.;MMP-2 counter=.;Thrombin FP=.
O=C(Nc1ccc2oc(-c3cccnc3)nc2c1)c1ccc2c(c1)OCCO2	.	/	.	33	30	.	.	.
Cc1c([N+](=O)[O-])cc(S(=O)(=O)Nc2ccc(-c3ccc(N4CCCC4)nn3)cc2)cc1[N+](=O)[O-]	.	.	.	57	19	21	.	.
CC(Oc1ccccc1)C(=O)Nc1nc(-c2ccccn2)cs1 (centres undefined)	/	.	/	.	/	/	/	/
SMILES	PREPL inh	Rpn11 inh	PP5 inh	NadD inh	PP1 inh	PP1 confirm	PP5 counter	NadD inh conf	others
Cc1ccc2nc(NC(=O)C3CCN(S(=O)(=O)c4cc([N+](=O)[O-])ccc4Cl)CC3)sc2c1	.	.	.	31	20	26	.	.
C[C@@H]1CN([C@@H](C)CO)C(=O)c2cc(NC(=O)Nc3ccc4c(c3)OCO4)ccc2O[C@H]1CN(C)S(=O)(=O)c1ccc(F)cc1	.	.	/	.	/	/	/	/
Cc1ccc(Cl)cc1-c1cc(C(=O)NCc2cc(C(F)(F)F)cc(C(F)(F)F)c2)[nH]n1	/	.	/	.	/	/	/	/
CCOC(=O)Cn1c(=NC(=O)c2sc3ccccc3c2Cl)sc2cc(S(N)(=O)=O)ccc21	.	.	.	51	30	31	.	.
COCC(=O)N(Cc1cc2cc(C)ccc2[nH]c1=O)c1ccccc1	.	.	.	.	.	/	/	/
COc1ccc2c3c(cccc13)OC2=O	.	.	.	.	.	/	/	/
CC1=CCC2COC(c3ccc[n+](Cc4ccccc4)c3)C1C2 (centres undefined)	49	.	.	.	.	/	/	/	PREPL inh cf=.
CN(CCC#N)S(=O)(=O)c1ccc2[nH]cc(C(=O)NCCc3ccccc3)c(=O)c2c1	.	.	.	.	.	/	/	/
C[C@H](CO)N1C[C@H](C)[C@@H](CN(C)S(=O)(=O)c2ccc(F)cc2)Oc2ccc(NC(=O)Nc3ccc4c(c3)OCO4)cc2C1=O	45	.	/	.	/	/	/	/	PREPL inh cf=48
O=c1c2c(-c3ccco3)csc2nc(SCc2cn3cccnc3n2)n1-c1ccccc1	.	.	.	36	29	21	.	.
COc1cccc(CN2CCNC(=O)C2CC(=O)NCCN2CCOCC2)c1OC (centres undefined)	.	.	.	.	.	/	/	/
CCOC(=O)C1(C)CCCN1C(=O)c1csnn1 (centres undefined)	/	.	/	.	/	/	/	/
Cc1ccc(-c2cc(C(=O)N/N=C/c3ccc(Cl)cc3)n[nH]2)o1	.	.	.	.	.	/	/	/
CC(C)NC(=O)CN1C(=O)c2cccc3cccc1c23	.	.	.	.	.	/	/	/
COc1cccc(N2CCc3c(C)nc4ccc(Cl)cc4c32)c1	/	.	/	.	/	/	/	/
CCOc1ccccc1NC(=O)C(OC(=O)c1ccccc1)c1ccccc1 (centres undefined)	.	.	.	.	.	/	/	/
CCOc1cccc(-c2c(C(=O)N/N=C/c3cccs3)nnn2-c2nonc2N)c1	.	.	.	.	.	/	/	/
NC(=S)NNc1cccc2cccnc12	62	.	.	34	.	/	/	.	PREPL inh cf=.
